These results are taken from PubChem BioAssay.

Where “and” joins values, the source holds several entries; their conditions need not be identical. Equal values may be shown once. Records with an inconclusive call do not appear. For some assays here: Measured potencies and affinities stand elsewhere. A structure can be active in one record and inactive in another. Calls of active or inactive are those of the source.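 Rule for the calls, unless noted: active = at least 20% inhibition of 6-phosphogluconate dehydrogenase activity; inactive = the rest.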

Assay [1] addresses 6-phosphogluconate dehydrogenase, decarboxylating (Homo sapiens) (UniProt P52209). Put plainly: inhibition of human phosphogluconate dehydrogenase – biochemical, recombinant enzyme, NADPH absorbance, primary screen (AID 1159550). The settings on record: recombinant 6PGD, NADPH absorbance 341 nm; at 10 µM; stronger effect = higher value.
A short description of assay [2]: EMT-state selective cytotoxicity in co-culture – imaging, PC-3E GFP, TEM4-18 mCherry, primary screen (AID 1345086;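 active = compounds killing one labelled cell type while sparing the other, by normalised counts and ratio limits, not self-fluorescent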;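 for all read-outs here: cells exposed to compound for 72 h before imaging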;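 for red/green cell ratio (normalised): normalised mesenchymal count divided by normalised epithelial count so high means epithelial killing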). The settings on record: PC-3E GFP / TEM4-18 mCherry co-culture, imaging cell counts, at 1 µM; for red/green cell ratio (normalised): actives lie on both sides, counts scaled to control wells, 1 = unselective.
In assay [3] the target is Mitogen-activated protein kinase 7 (Homo sapiens) (UniProt Q13164). Put plainly: Gal4-ERK5 driven luciferase induction – cell-based, HTS, primary screen (AID 1508626;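 active = luciferase signal above three times the same-plate solvent-only control wells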;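 note: luciferase driven by Gal4-ERK5 fusion binding five Gal4 sites before minimal TATA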). The settings on record: HeLa Gal4-ERK5 transactivation, 18 h, at 5 µM, stronger effect = higher value.
A short description of assay [4]: blockers of polyQ-driven CASP3 activation – cell-based (AID 1583). The conditions noted are these: polyglutamine-induced caspase-3 activation, cell assay; stronger effect = higher value;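 tested at 10 µM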.
Assay [5] is described as follows: yeast 75Q aggregation reduction – 75Q-TubU reporter (AID 1593). The conditions noted are these: Yeast 75Q polyglutamine aggregation reporter.
The nature of assay [6]: restoration of touch response, mutant HTT neurons – whole organism, C. elegans mechanosensory neurons, N-terminal huntingtin (AID 1599). The conditions noted are these: C. elegans polyQ-huntingtin mechanosensory neurons, stronger effect = higher value.
Assay [7] in a line: blockers of cytochrome c efflux from mitochondria – biochemical, purified mitochondria (AID 1603).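 Note: mouse liver mitochondria challenged with calcium chloride; signal normalized to the plate average as 100%.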 The conditions noted are these: stronger effect = lower value.
Assay [8] in a line: polyglutamine aggregate formation blockers (AID 1604). The settings on record: polyglutamine-induced protein aggregation inhibition assay; stronger effect = higher value; tested at 2.5 µM.
Assay [9] in a line: glutamate transport activators, MN-1 cells, MN-1 cell line (AID 1612).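 Note: tested at 1 µM final; 0% = mean of DMSO vehicle wells on each plate; positive means more glutamate uptake than control and negative means less.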 The settings on record: MN-1 motor neuron cells, stronger effect = higher value.
The nature of assay [10]: 75Q-TubH aggregate inhibition, S. cerevisiae, yeast (AID 1616). The settings on record: S. cerevisiae 75Q-TubH polyglutamine aggregation suppression; stronger effect = higher value.
A short description of assay [11]: P. berghei load reduction in hepatocytes – cell-based, HepG2, luciferase luminescence, HepG2 viability, primary screen (AID 624349; in the data active = parasite load remaining mostly below about 12%, no sharp cut-off; inactive = mostly above about 10%;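 note: 100% = mean of DMSO negative control wells on the same plate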). The conditions noted are these: P. berghei liver stage in HepG2, luciferase luminescence, concentration not given here; parasite load remaining: stronger effect = lower value; viability: measured here: HepG2 viability without parasites.
Assay [12] in a line: viability loss in pontine glioma line – cell-based, SU-DIPG-XVII, MIPE5.0, CellTiter-Glo, qHTS, dose response (AID 1347060; cut-off not given, nearly all actives have AC50 up to about 26 µM;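 note: cells exposed to compound for 48 hours before viability readout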). The conditions noted are these: CellTiter-Glo ATP luminescence.
The nature of assay [13]: JHH-DIPG-1 glioma cell viability, MIPE5.0 library, CellTiter-Glo luminescence, qHTS (AID 1347067; cut-off not given, nearly all actives have AC50 up to about 26 µM;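 note: cells exposed to compound for 48 hours before readout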). The settings on record: JHH-DIPG-1 glioma viability, CellTiter-Glo ATP luminescence.
Assay [14] in a line: viability loss with induced miR-34 in A549 – imaging, A549 dox-inducible miR-34, nuclei and caspase counts, primary screen (AID 1347080;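 active = compounds whose cell count with miR-34 switched on is under 0.7 times the count with it off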). The conditions noted are these: A549 miR-34 inducible, Hoechst nuclei count, 48 h.
Assay [15] is described as follows: galactose survival enhancers in mitochondrial complex I cybrids – cell-based, galactose medium, ATP luminescence, primary screen (AID 1645843;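 active = z-score of at least 1.8 in each of two replicates, scored against plate mean and spread of sample wells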;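 note: positive z means more ATP and so rescue of galactose-driven cybrid death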). The settings on record: complex I mutant cybrid cells, 72 h, stronger effect = higher value.
[16] abbreviates: measured here: epithelial PC-3E GFP cell survival.
[17] abbreviates: measured here: mesenchymal TEM4-18 mCherry cell survival.

Sequence of Mitogen-activated protein kinase 7 (Homo sapiens) (Q13164 whole entry, looked up, the tested form may be a part): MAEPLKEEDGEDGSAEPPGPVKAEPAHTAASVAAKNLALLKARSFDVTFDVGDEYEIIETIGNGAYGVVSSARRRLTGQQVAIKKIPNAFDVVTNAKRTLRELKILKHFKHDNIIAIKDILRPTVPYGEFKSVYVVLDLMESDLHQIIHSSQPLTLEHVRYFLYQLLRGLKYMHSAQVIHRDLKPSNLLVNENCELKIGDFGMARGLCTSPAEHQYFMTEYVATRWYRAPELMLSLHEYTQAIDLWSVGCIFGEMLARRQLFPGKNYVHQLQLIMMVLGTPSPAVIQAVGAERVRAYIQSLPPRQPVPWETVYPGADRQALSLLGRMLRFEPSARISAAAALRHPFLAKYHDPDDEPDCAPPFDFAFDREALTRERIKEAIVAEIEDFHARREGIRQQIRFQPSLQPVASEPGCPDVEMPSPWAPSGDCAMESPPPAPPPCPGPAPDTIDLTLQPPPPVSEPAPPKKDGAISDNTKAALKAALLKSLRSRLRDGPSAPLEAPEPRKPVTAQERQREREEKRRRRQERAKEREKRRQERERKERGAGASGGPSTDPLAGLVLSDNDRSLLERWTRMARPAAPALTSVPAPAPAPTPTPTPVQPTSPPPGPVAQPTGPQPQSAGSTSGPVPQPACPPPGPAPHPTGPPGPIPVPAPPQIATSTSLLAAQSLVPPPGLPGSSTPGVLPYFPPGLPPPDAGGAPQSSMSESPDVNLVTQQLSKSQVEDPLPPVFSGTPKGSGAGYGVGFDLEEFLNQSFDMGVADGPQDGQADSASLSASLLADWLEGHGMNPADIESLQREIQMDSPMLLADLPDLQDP
Sequence of 6-phosphogluconate dehydrogenase, decarboxylating (Homo sapiens) (P52209 whole entry, looked up): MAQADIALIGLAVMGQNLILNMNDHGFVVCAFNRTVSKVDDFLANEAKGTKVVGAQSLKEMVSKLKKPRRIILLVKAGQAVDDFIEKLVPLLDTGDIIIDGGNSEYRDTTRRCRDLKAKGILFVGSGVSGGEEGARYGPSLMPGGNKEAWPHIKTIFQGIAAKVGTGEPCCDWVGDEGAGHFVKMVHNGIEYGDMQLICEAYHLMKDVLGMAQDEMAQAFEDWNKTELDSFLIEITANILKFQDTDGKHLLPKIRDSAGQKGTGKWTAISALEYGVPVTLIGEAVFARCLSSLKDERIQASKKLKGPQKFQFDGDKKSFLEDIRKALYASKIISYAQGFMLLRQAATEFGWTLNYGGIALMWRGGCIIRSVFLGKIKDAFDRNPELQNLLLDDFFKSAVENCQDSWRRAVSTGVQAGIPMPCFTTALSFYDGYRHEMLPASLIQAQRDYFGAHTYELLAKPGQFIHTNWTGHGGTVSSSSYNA

In the case of `CC(CCC(=O)O)[C@H]1CCC2C3CC[C@@H]4CC(=O)CC[C@]4(C)C3C=C[C@@]21C` (stereo partly drawn), the inhibition in assay [1] was 12.1% (inactive). The red/green cell ratio (normalised) in assay [2] is 0.9 (inactive). Moreover, the results for the normalised cell number in assay [2] (setting [16]) and in assay [2] (setting [17]) were 1 and 0.9, respectively. For the same compound, the luciferase signal in assay [3] is 28 AU (inactive).
Taken in the same sequence, the figures for `C=C1C(=O)O[C@@H]2C[C@@]3(C)CCC[C@H](C)C3=C[C@H]12` were 8.8% (inactive), 1.12 (inactive), 0.81, 0.9 and 84 AU (inactive).
Taken in the same sequence, the figures for `COc1cc(O)c(C(=O)c2ccccc2)cc1O` were -3.44% (inactive), 0.89 (inactive), 1.31, 1.17 and 48 AU (inactive).
Take `COc1cc(C(C)=O)cc(OC)c1O`: the inhibition in assay [1] is -40.3% (inactive). In assay [2], the red/green cell ratio (normalised) was 1.05 (inactive). Further, the normalised cell number amounted to 0.87 in [2] (setting [16]) and 0.91 in [2] (setting [17]). In assay [3], the luciferase signal was 64 AU (inactive).
As for `CCCCCc1c2c(cc(O)c1C(=O)O)OC(=O)c1c(cc(OC)cc1C(=O)CCCC)O2`, the inhibition in assay [1] was 4.81% (inactive). Further, in assay [2], the red/green cell ratio (normalised) was 0.98 (inactive). The normalised cell number is 1.07 in [2] (setting [16]) and 1.05 in assay [2] (setting [17]). Also, the luciferase signal in assay [3] was 48 AU (inactive).
Consider `C=C1C2CC[C@@]3(C)[C@H](c4ccoc4)OC(=O)C[C@]13O[C@H]1CC(=O)C(C)(C)[C@H](C(O)C(=O)OC)[C@@]21C` (stereo partly drawn), for which the inhibition in [1] was -4.16% (inactive). Moreover, the red/green cell ratio (normalised) in assay [2] was 0.98 (inactive). Further, the normalised cell number amounted to 0.75 in [2] (setting [16]) and 0.74 in assay [2] (setting [17]). The luciferase signal in [3] was 28 AU (inactive).
With `COc1c(O)cccc1O`, the inhibition in assay [1] is -5.16% (inactive). Further, the red/green cell ratio (normalised) in [2] was 0.77 (inactive). The results for the normalised cell number in [2] (setting [16]) and in [2] (setting [17]) were 0.96 and 0.74, respectively. Moreover, the luciferase signal in assay [3] is 76 AU (inactive).
In the case of `CCOC(=O)c1c(C)cc(O)cc1O`, the inhibition in [1] is 0.669% (inactive). Besides, in assay [2], the red/green cell ratio (normalised) is 0.99 (inactive). In addition, the normalised cell number in assay [2] (setting [16]) and in assay [2] (setting [17]) was 0.99 in each case. Further, the luciferase signal in assay [3] is 72 AU (inactive).
On to `CC(=O)O[C@@H]1CC2C(C)(C)[C@H](O)CC[C@]2(C)C2CC[C@@]3(C)[C@H](c4ccoc4)OC(=O)C4OC43[C@@]21C` (stereo partly drawn), for which the inhibition in assay [1] was -1.03% (inactive) and -1.39% (inactive). In addition, the red/green cell ratio (normalised) in assay [2] is 1.03 (inactive). The values for the normalised cell number in assay [2] (setting [16]) and in assay [2] (setting [17]) were 1.03 and 1.06, respectively. The luciferase signal in assay [3] was 36 AU (inactive).
With `O=C(O[C@@H]1Cc2c(O)cc(O)cc2O[C@@H]1c1ccc(O)c(O)c1)c1cc(O)c(O)c(O)c1`, the inhibition in [1] was 5.78% (inactive). Besides, the red/green cell ratio (normalised) in assay [2] was 0.99 (inactive). The normalised cell number in [2] (setting [16]) is 0.85; in [2] (setting [17]) it was 0.83. Moreover, the luciferase signal in [3] is 52 AU (inactive).
Take `CC(=O)Oc1ccc(O)cc1`: the inhibition in [1] was 4.32% (inactive). For the same compound, the red/green cell ratio (normalised) in assay [2] was 1.07 (inactive) and 1.15 (inactive). Further, the normalised cell number in [2] (setting [16]) was 1.01 and 1.05; in assay [2] (setting [17]), 1.08 and 1.21. The luciferase signal in assay [3] is 88 AU (inactive).
Turning to `O=C(O)c1nc2cc(Cl)c(Cl)cc2[nH]c1=O`, in assay [1], the inhibition is -11.6% (inactive). In addition, the red/green cell ratio (normalised) in assay [2] is 0.95 (inactive). Moreover, the normalised cell number is 1.19 in assay [2] (setting [16]) and 1.12 in [2] (setting [17]). Also, in assay [3], the luciferase signal was 36 AU (inactive).
For the compound `COc1ccc2c(c1)O[C@@H]1COc3cc(OC)c(OC)cc3[C@@H]1C2=O`, the inhibition in [1] is -2.95% (inactive). Moreover, the red/green cell ratio (normalised) in [2] is 0.88 (inactive). The results for the normalised cell number in [2] (setting [16]) and in assay [2] (setting [17]) were 0.9 and 0.79, respectively. Further, the luciferase signal in assay [3] was 68 AU (inactive).
For `COc1ccc(-c2coc3c(OC)c(OC)cc(O)c3c2=O)cc1`, the inhibition in [1] was -3.95% (inactive). Besides, the red/green cell ratio (normalised) in assay [2] was 1.01 (inactive). Besides, the normalised cell number in [2] (setting [16]) is 1.18; in [2] (setting [17]) it was 1.19. Also, the luciferase signal in [3] is 56 AU (inactive).
With `NC(Cn1ccc(=O)c(O)c1)C(=O)O` (stereo not drawn), the inhibition in assay [4] is -4.48%; in assay [1], 17.3% (inactive). In [5], this compound gave a score of 0.73. The same compound came in with a rescue above control in assay [6] of -6.31. Further, in assay [7], the cytochrome c release ratio stood at 0.84. The inhibition of aggregation in assay [8] stood at 7.48%. Besides, in [9], the glutamate uptake change worked out at 15.6%. Moreover, the aggregation suppression score in assay [10] turned out to be 0.845. For the same compound, in assay [11], the parasite load remaining was 81.8% (inactive) and 76.8% (inactive). Also, the viability in [11] is 72.6%. Besides, the red/green cell ratio (normalised) in assay [2] was 1.1 (inactive). The normalised cell number in assay [2] (setting [16]) stood at 0.94; in [2] (setting [17]), 1.04.
With `C[C@@]12C(=O)OC(=O)[C@]1(C)[C@H]1CC[C@@H]2O1`, the parasite load remaining in assay [11] is -0.2% (inactive). This compound registered a viability in assay [11] of 9.1%. Moreover, the inhibition in [1] was -26.6% (inactive). The values for the concentration at half-maximal activity (AC50) in [12] and in assay [13] were 2630 nM (active) and 2350 nM (active), respectively. Besides, the fold change in [14] (stronger effect = lower value, cell number ratio, induced over uninduced) is 0.592 (active) and 1.01 (inactive); in assay [14] (measured here: relative caspase fold change +Dox/-Dox) it was 2.6 and 1.41. The cell count in [14] (measured here: total cells with miR-34 induction, stronger effect = lower value) was 223 and 535; in assay [14] (measured here: total cells without miR-34 induction) it was 376 and 530. In addition, in assay [3], the luciferase signal is 52 AU (inactive). Moreover, the z-score in assay [15] is -0.755 (inactive).
Take `O=C(O)c1cc2ccccc2[nH]1`: in assay [11], the parasite load remaining is 53.6% (inactive). The viability in assay [11] came to 75.3%. In addition, in assay [1], the inhibition was 0.53% (inactive). Also, the red/green cell ratio (normalised) in assay [2] is 1.04 (inactive). In addition, the normalised cell number in assay [2] (setting [16]) is 0.91; in assay [2] (setting [17]) it was 0.95. Besides, in [3], the luciferase signal is 36 AU (inactive).
Consider `O=C(/C=C/c1ccccc1)c1ccc(O)cc1`, for which, in assay [1], the inhibition is 1.18% (inactive). In addition, in assay [2], the red/green cell ratio (normalised) was 1.04 (inactive). Moreover, the normalised cell number in assay [2] (setting [16]) came to 0.75; in assay [2] (setting [17]) it was 0.79. Moreover, in assay [3], the luciferase signal was 28 AU (inactive).
For `COc1c(OC)c2occc2c2oc(=O)ccc12`, the inhibition was -21% in [4] and -3.21% (inactive) in assay [1]. This compound showed a score in assay [5] of 0.45. For the same compound, in assay [6], the rescue above control is 5.04. Further, in assay [7], the cytochrome c release ratio was found to be 1. The compound further yielded an inhibition of aggregation in [8] of 42.9%. Further, the glutamate uptake change in [9] was -3.15%. For the same compound, the aggregation suppression score in assay [10] amounted to 0.328. Further, the red/green cell ratio (normalised) in assay [2] is 0.97 (inactive). Besides, the values for the normalised cell number in [2] (setting [16]) and in [2] (setting [17]) were 1.12 and 1.08, respectively. In addition, the luciferase signal in assay [3] was 28 AU (inactive).
In the case of `COc1c2ccoc2nc2c(OC)c(OCC(O)C(C)(C)O)ccc12` (stereo not drawn), the inhibition in assay [1] is -4.68% (inactive). Besides, the red/green cell ratio (normalised) in [2] was 0.91 (inactive). The normalised cell number in assay [2] (setting [16]) is 1; in [2] (setting [17]) it was 0.92. Moreover, the luciferase signal in [3] is 28 AU (inactive).
For `CC(C(=O)O)[C@H]1CCC2C3CC=C4C[C@@H](O)CC[C@]4(C)C3CC[C@@]21C` (stereo partly drawn), the inhibition in assay [1] was 8.3% (inactive). The red/green cell ratio (normalised) in [2] is 0.91 (inactive). Further, the results for the normalised cell number in assay [2] (setting [16]) and in assay [2] (setting [17]) were 1.12 and 1.02, respectively. For the same compound, in [3], the luciferase signal is 44 AU (inactive).
